Values joined by “and” are separate entries in the source; they are usually repeats but may differ in a detail not shown here. Identical values can stand only once. Inconclusive results are not listed. Active and inactive are the calls of the source. Calls come from the whole dose curve; as a rule, active = well fitted inhibition curve with a large enough effect; inconclusive = small, poorly fitted or top-dose-only effect; inactive = flat fitted curve, though single readings scatter.
Tests used:
CRL-7250 = normal cell line; assay: Cytotoxic Profiling of Annotated Libraries Using Quantitative High-Throughput Screening (AID 1296008); conditions: Five cell lines viability, CellTiter-Glo ATP luminescence, 48-72 h; max response: hits give low values
Summary of the method: (§1)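 Cells exposed to compounds for 48 or 72 hr at 37 degrees Celsius. Viability read as ATP-coupled luminescence with CellTiter-Glo after 10 min at room temperature.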

HEK293 = assay: as above; conditions: Five cell lines viability, CellTiter-Glo ATP luminescence, 48-72 h; max response: hits give low values
Summary of the method: as §1

HaCat [1] = assay: as above; conditions: Five cell lines viability, CellTiter-Glo ATP luminescence, 48-72 h; max response: hits give low values
Summary of the method: as §1

KB-3-1 = assay: as above; conditions: Five cell lines viability, CellTiter-Glo ATP luminescence, 48-72 h; max response: hits give low values
Summary of the method: as §1

NIH3T3 = assay: as above; conditions: Five cell lines viability, CellTiter-Glo ATP luminescence, 48-72 h; max response: hits give low values
Summary of the method: as §1

HACAT [2] = assay: qHTS assay to identify novel small-molecules to repurpose for Merkel cell carcinoma treatment (AID 1296009); conditions: MCC and control cell lines, CellTiter-Glo viability, 72 h; at 44.8 µM (top of the series) unless noted
Summary of the method: (§2)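 Cells were treated for 72 hr at 37 degree celsius with compounds in 8- or 11-point dose response. Viability was read by CellTiter-Glo luminescence, normalized to no-cell (cytotoxicity) and DMSO controls.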

MCC-13 = assay: as above; conditions: MCC and control cell lines, CellTiter-Glo viability, 72 h; series mostly up to 46 µM
Summary of the method: as §2

MCC-26 = assay: as above; conditions: MCC and control cell lines, CellTiter-Glo viability, 72 h; series mostly up to 46 µM
Summary of the method: as §2

MKL-1 = assay: as above; conditions: MCC and control cell lines, CellTiter-Glo viability, 72 h; series mostly up to 46 µM
Summary of the method: as §2

MKL-2 = assay: as above; conditions: MCC and control cell lines, CellTiter-Glo viability, 72 h; series mostly up to 46 µM
Summary of the method: as §2

HEK293T = assay: as above; conditions: MCC and control cell lines, CellTiter-Glo viability, 72 h; at 44.8 µM (top of the series) unless noted
Summary of the method: as §2
% is set by controls: 0 for no effect and ±100 for the full control effect.
Note: nearly all actives have a fitted effect of over 60% in size.

CCCCCOc1ccc(C2SC(=O)NC2=O)cc1OCC (stereo not given)
inactive: max response (CRL-7250) -3.49% | max response (HEK293) 3.99% | outcome (HaCat [1]) | outcome (KB-3-1) | outcome (NIH3T3) | outcome (HACAT [2]) | Potency (MCC-13) | Potency (MCC-26) | Potency (MKL-1) | Potency (MKL-2)

CC(C(=O)O)c1ccc(/C=C2\CCCCC2=O)cc1 (stereo not given)
inactive: max response (CRL-7250) 1.18% | max response (HEK293) -12.2% | outcome (HaCat [1]) | outcome (KB-3-1) | max response (NIH3T3) 3.05% | outcome (HACAT [2]) | Potency (MCC-13) | Potency (MKL-1) | Potency (MKL-2)

Cc1cc(O)c2c(O)c3c(O)cccc3cc2c1
inactive: outcome (CRL-7250) | max response (HEK293) -2.16% | outcome (HaCat [1]) | max response (KB-3-1) -20.5% | max response (NIH3T3) -2.19% | outcome (HACAT [2]) | Potency (MCC-13) | Potency (MCC-26) | Potency (MKL-1) | Potency (MKL-2)

CN1CCC(=C2c3ccccc3CCc3cccnc32)CC1
inactive: max response (CRL-7250) 3.77% | max response (HEK293) 2.67% | outcome (HaCat [1]) | max response (KB-3-1) -10.8% | outcome (NIH3T3) | outcome (HACAT [2]) | Potency (MCC-13) | Potency (MCC-26) | Potency (MKL-1) | Potency (MKL-2)

O=C(O)[C@@H](O)[C@H](O)[C@H](O)[C@@H](O)C(=O)O
inactive: max response (CRL-7250) -8.84% | max response (HEK293) 3.38% | outcome (HaCat [1]) | max response (KB-3-1) -10.9% | max response (NIH3T3) -2.02% | outcome (HACAT [2]) | Potency (MCC-13) | Potency (MCC-26) | Potency (MKL-1) | Potency (MKL-2)

Cc1ccccc1N1CCN(CCc2nnc3n2CCCC3)CC1
inactive: max response (CRL-7250) -7.88% | outcome (HEK293) | max response (HaCat [1]) -11.8% | max response (KB-3-1) -5.62% | max response (NIH3T3) 4.77% | outcome (HEK293T) | Potency (MCC-13) | Potency (MKL-1) | Potency (MKL-2)

Cc1nc([N+](=O)[O-])cn1-c1ccc([N+](=O)[O-])cc1
inactive: max response (CRL-7250) 1.02% | max response (HEK293) 0.842% | outcome (HaCat [1]) | max response (KB-3-1) 5.55% | outcome (NIH3T3) | outcome (HACAT [2]) | Potency (MCC-13) | Potency (MCC-26) | Potency (MKL-1) | Potency (MKL-2)

N[C@@H](Cc1cc(I)c(O)c(I)c1)C(=O)O
inactive: max response (CRL-7250) 1.61% | max response (HEK293) -5.41% | max response (HaCat [1]) 4.36% | max response (KB-3-1) -0.833% | max response (NIH3T3) -12.4% | Potency (MCC-13) | Potency (MCC-26) | Potency (MKL-1) | Potency (MKL-2)

Nc1c[n+](N2CCOCC2)no1
inactive: outcome (CRL-7250) | outcome (HEK293) | max response (HaCat [1]) -23.5% | max response (KB-3-1) -10.9% | outcome (NIH3T3) | outcome (HEK293T) | Potency (MCC-13) | Potency (MCC-26) | Potency (MKL-1) | Potency (MKL-2)

O=C(OCC(COC(=O)c1cccnc1)(COC(=O)c1cccnc1)COC(=O)c1cccnc1)c1cccnc1
inactive: outcome (CRL-7250) | max response (HEK293) -3.93% | outcome (HaCat [1]) | max response (KB-3-1) -20.2% | outcome (NIH3T3) | outcome (HACAT [2]) | Potency (MCC-13) | Potency (MKL-1) | Potency (MKL-2)

CCC(=O)O[C@H]1[C@H](O[C@@H]2[C@@H](C)[C@H](O[C@H]3C[C@@](C)(OC)[C@@H](O)[C@H](C)O3)[C@@H](C)C(=O)O[C@H](CC)[C@@](C)(O)[C@H](O)[C@@H](C)C(=O)[C@H](C)C[C@@]2(C)O)O[C@H](C)C[C@@H]1N(C)C
inactive: max response (CRL-7250) 0.377% | outcome (HEK293) | max response (HaCat [1]) 0.29% | max response (KB-3-1) 2.69% | max response (NIH3T3) 1.01% | outcome (HEK293T) | Potency (MCC-13) | Potency (MKL-1) | Potency (MKL-2)

O=C(O)Cc1ccc(OCCNC[C@H](O)c2ccccc2)cc1
inactive: outcome (CRL-7250) | max response (HEK293) -3.07% | max response (HaCat [1]) 2.67% | max response (KB-3-1) -1.64% | max response (NIH3T3) 0.971% | Potency (MCC-13)

CC(CCc1ccc2c(c1)OCO2)NN (stereo not given)
inactive: max response (CRL-7250) -8.5% | outcome (HEK293) | max response (HaCat [1]) 2.43% | max response (KB-3-1) -13.1% | outcome (NIH3T3) | outcome (HEK293T) | Potency (MCC-13) | Potency (MCC-26) | Potency (MKL-1) | Potency (MKL-2)

Cc1ccc(O)cc1
inactive: max response (CRL-7250) -3.08% | max response (HEK293) 0.45% | outcome (HaCat [1]) | max response (KB-3-1) -1.63% and -10.4% | max response (NIH3T3) 0.99% | outcome (HACAT [2]) | Potency (MCC-13) | Potency (MCC-26) | Potency (MKL-1) | Potency (MKL-2)

CN1C(=O)CC(C)(c2ccccc2)C1=O (stereo not given)
inactive: max response (CRL-7250) -0.376% | max response (HEK293) 1.84% | outcome (HaCat [1]) | max response (KB-3-1) -1.96% | outcome (NIH3T3) | outcome (HACAT [2]) | Potency (MCC-13) | Potency (MCC-26) | Potency (MKL-1) | Potency (MKL-2)

O=C(OCC1(COC(=O)c2cccnc2)CCCC(COC(=O)c2cccnc2)(COC(=O)c2cccnc2)C1O)c1cccnc1
inactive: max response (CRL-7250) -5.9% | max response (HEK293) -9.95% | outcome (HaCat [1]) | max response (KB-3-1) 8.89% | max response (NIH3T3) -1.33% | outcome (HACAT [2]) | Potency (MCC-13) | Potency (MKL-1) | Potency (MKL-2)

CCOc1ccc(NS(=O)(=O)c2ccc(N)cc2)nn1
inactive: max response (CRL-7250) 2.59% | outcome (HEK293) | max response (HaCat [1]) 1.89% | max response (KB-3-1) -7.66% | max response (NIH3T3) 3.16% | outcome (HEK293T) | Potency (MCC-13) | Potency (MCC-26) | Potency (MKL-1) | Potency (MKL-2)

CC(=O)CC/C=C(\C)CC/C=C(\C)CC/C=C(\C)CCC=C(C)C
inactive: outcome (CRL-7250) | outcome (HEK293) | max response (HaCat [1]) -9.87% | max response (KB-3-1) -13.4% | max response (NIH3T3) -3.99% | outcome (HEK293T) | Potency (MCC-13) | Potency (MCC-26) | Potency (MKL-1) | Potency (MKL-2)
